The full ranking holds about 18,000 sequences; the median of “log2 normalized intensity” is about 0.39, and the highest 2% start at about 6.6. This is one part of a sample in which the highest values are shown more often than they occur.
Biological target: T1, HNF4alpha2 (COS-7 nuclear extract) (Homo sapiens, UniProt P41235 1-474)
T1 sequence: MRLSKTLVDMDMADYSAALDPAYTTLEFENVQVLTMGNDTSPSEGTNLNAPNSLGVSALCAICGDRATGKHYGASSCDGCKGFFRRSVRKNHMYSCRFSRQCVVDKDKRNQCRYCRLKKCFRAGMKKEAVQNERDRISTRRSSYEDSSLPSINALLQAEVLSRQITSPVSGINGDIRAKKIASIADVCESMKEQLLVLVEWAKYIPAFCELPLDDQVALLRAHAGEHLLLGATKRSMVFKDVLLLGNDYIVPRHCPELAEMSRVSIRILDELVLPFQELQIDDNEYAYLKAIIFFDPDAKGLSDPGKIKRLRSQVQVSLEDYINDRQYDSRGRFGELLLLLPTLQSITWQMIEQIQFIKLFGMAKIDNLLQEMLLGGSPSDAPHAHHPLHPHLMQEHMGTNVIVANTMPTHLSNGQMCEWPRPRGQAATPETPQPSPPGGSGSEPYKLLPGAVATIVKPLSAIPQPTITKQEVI
Test: protein-binding microarray; COS-7 nuclear extract on double-stranded Agilent 4x180k PBM; binding buffer, salt, pH and temperature not given in the material; high values mean tight binding
Settings: chain copies: 2; label: 3' end of strand 1 on the slide; dsDNA, one strand shown
Summary of the method: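 Using CaPO4, COS-7 cells were transiently transfected with a human HNF4α isoform expression vector, and their nuclear extracts were applied to a custom Agilent SurePrint G3 4x180k double-stranded oligonucleotide array (~60 nt; ~44,000 test sequences in quadruplicate). Bound HNF4α was imaged at 2-µm resolution with an Agilent G2565CA scanner. Agilent software supplied the background-corrected, normalized gProcessedSignal that serves as the binding signal.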

Row | Sequence | binding signal
1 | TAATTGCCCTTTGCCCTTTGCCCAACCCTCGCCTAGGGAGATTAGAGTATCGGTCGA | 7.02 log2 normalized intensity
2 | GATACAACGGTTCAAAGGACAGACTTTGGAGCCTAGGGAGATTAGAGTATCGGTCGA | 3.39 log2 normalized intensity
3 | TGTGAAGAGTGTGGACTTTCACCTCCACCAGCCTAGGGAGATTAGAGTATCGGTCGA | 6.06 log2 normalized intensity
4 | TGAGTCTGGTGTTTCCCTGTTTGCTTCTGCGCCTAGGGAGATTAGAGTATCGGTCGA | 0.819 log2 normalized intensity
5 | ACTTGTTCCCTGTCGCTATCTTATCTGGGCGCCTAGGGAGATTAGAGTATCGGTCGA | 1.62 log2 normalized intensity
6 | CTCAAGTGACCTTTGACCTCTGGCCTTTGCGCCTAGGGAGATTAGAGTATCGGTCGA | 10.2 log2 normalized intensity
7 | GACTCATCTCCAAACGAGACTTTGGACTTTGCCTAGGGAGATTAGAGTATCGGTCGA | 8.97 log2 normalized intensity
8 | GTCACCCTCCCCGCCACCCCCCAGAGGGCCGCCTAGGGAGATTAGAGTATCGGTCGA | 6.08 log2 normalized intensity
9 | GTTCAATGCTTCAGTGAGCCTTGACCTTCAGCCTAGGGAGATTAGAGTATCGGTCGA | 4.09 log2 normalized intensity
10 | TTTGAAGTTTAGAGATGCCTATAGGGTCTTGCCTAGGGAGATTAGAGTATCGGTCGA | 0.736 log2 normalized intensity
11 | AGCAAACACAAACTATGACCTTTGAAACTTGCCTAGGGAGATTAGAGTATCGGTCGA | 7.13 log2 normalized intensity
12 | CAGTTTGGACTTTGATCCTGATGACTGCAGGCCTAGGGAGATTAGAGTATCGGTCGA | 7.49 log2 normalized intensity
13 | TTGGCTAAAGTCCAAATTCCTTGGAATACAGCCTAGGGAGATTAGAGTATCGGTCGA | 3.12 log2 normalized intensity
14 | TTGGCTCTTATGTCCCTCCTGACCTTTGGAGCCTAGGGAGATTAGAGTATCGGTCGA | 8.6 log2 normalized intensity
15 | ATCTAAGATTCCCCCTACCCTCAATATCTGGCCTAGGGAGATTAGAGTATCGGTCGA | 4.35 log2 normalized intensity
16 | TTGCCCTTTGCCCAACCCTCTCCCACTCCCGCCTAGGGAGATTAGAGTATCGGTCGA | 4.91 log2 normalized intensity
17 | TCCTAGACCTTTGACCTTTATACCTGTACGGCCTAGGGAGATTAGAGTATCGGTCGA | 5.75 log2 normalized intensity
18 | GCTGTGCCGAGCCTGCAGGTGAATGGAAACGCCTAGGGAGATTAGAGTATCGGTCGA | -0.549 log2 normalized intensity
19 | AATCCCCTTCAAGTCTGAGATGAAGAGGCCGCCTAGGGAGATTAGAGTATCGGTCGA | 0.649 log2 normalized intensity
20 | AAGGGCTGAGGTTAAAGTCCACATTCTTTAGCCTAGGGAGATTAGAGTATCGGTCGA | 5.76 log2 normalized intensity
21 | GTCACCACCTTTTTTGGCCTTTACCCCTTGGCCTAGGGAGATTAGAGTATCGGTCGA | 4.8 log2 normalized intensity
22 | TCTAAGACCCATCCCTCAGGGTCCATATCCGCCTAGGGAGATTAGAGTATCGGTCGA | 2.84 log2 normalized intensity
23 | TGAACAATTGATTTATAGCCTTTTTGCCCAGCCTAGGGAGATTAGAGTATCGGTCGA | 1.29 log2 normalized intensity
24 | ATGCTATCTCCCAGTTCTTTTGACCTTTGCGCCTAGGGAGATTAGAGTATCGGTCGA | 7.68 log2 normalized intensity
25 | GGATGCCCTTTGACCTCTGCTTCCTGCTACGCCTAGGGAGATTAGAGTATCGGTCGA | 5.58 log2 normalized intensity
26 | AAGGCTGCAAGCAAACCTGCCCTTTGCTCCGCCTAGGGAGATTAGAGTATCGGTCGA | 5.57 log2 normalized intensity
27 | TTCAAAGGACAGACTTTGGACCTGGCCCTCGCCTAGGGAGATTAGAGTATCGGTCGA | 5.66 log2 normalized intensity

Row | Sequence | binding signal
28 | GCATTCCACCAAATCTTACCTAAGGAAGTTGCCTAGGGAGATTAGAGTATCGGTCGA | -0.954 log2 normalized intensity
29 | ACTGCCTGACCCCAAGTAATAGCCGTTTCTGCCTAGGGAGATTAGAGTATCGGTCGA | 1.07 log2 normalized intensity
30 | GGGCGTGTGTTAGACTTTGGACCTGGCCTGGCCTAGGGAGATTAGAGTATCGGTCGA | 7.25 log2 normalized intensity
31 | TATGACCTTTGCTTTTCAAGATTTTACCTAGCCTAGGGAGATTAGAGTATCGGTCGA | 2.14 log2 normalized intensity
32 | ATCTGACCTTTGGTTAACTTCTTAACTTGGGCCTAGGGAGATTAGAGTATCGGTCGA | 2.97 log2 normalized intensity
33 | AGCCTTATTCTTTGATCTCTTATCACCCTGGCCTAGGGAGATTAGAGTATCGGTCGA | 1.86 log2 normalized intensity
34 | TATTCCAGGCACAAGAATGGTCATTCTCTGGCCTAGGGAGATTAGAGTATCGGTCGA | -0.977 log2 normalized intensity
35 | CTGTGCTGCCCTTTGCCCTTTGGGAAGGGGGCCTAGGGAGATTAGAGTATCGGTCGA | 5.8 log2 normalized intensity
36 | CACTGCACCTGCCTGAACAAGTCCAGTGACGCCTAGGGAGATTAGAGTATCGGTCGA | -0.89 log2 normalized intensity
37 | AAGGTCAGCAAGCCTGGAGTTCTGATGTTCGCCTAGGGAGATTAGAGTATCGGTCGA | 0.534 log2 normalized intensity
38 | ACTTCTGTCTCCAGAAATCAACCTTTGATCGCCTAGGGAGATTAGAGTATCGGTCGA | 7.84 log2 normalized intensity
39 | CACCACTAGGAAACTGACCTTTGCTCATGAGCCTAGGGAGATTAGAGTATCGGTCGA | 6.73 log2 normalized intensity
40 | AGGTACTAAGAGATTTGAATATGTACATGGGCCTAGGGAGATTAGAGTATCGGTCGA | 1.38 log2 normalized intensity
41 | TCAGGAGCCCCACAGAGCAAAGGTCATGCAGCCTAGGGAGATTAGAGTATCGGTCGA | 5.38 log2 normalized intensity
42 | CTGGACTATGCCTTGAACTTTAAGGCACCTGCCTAGGGAGATTAGAGTATCGGTCGA | 1.07 log2 normalized intensity
43 | CTCCTCTCCAGCCCATCCTAAGCCCCAGGGGCCTAGGGAGATTAGAGTATCGGTCGA | 1.15 log2 normalized intensity
44 | ACCTCCTGGGCCCAAGTGCTCCTCCCCATCGCCTAGGGAGATTAGAGTATCGGTCGA | 3.37 log2 normalized intensity
45 | AACCTTTGCCCCAGCTGTCACCCAGCCAGAGCCTAGGGAGATTAGAGTATCGGTCGA | 3.68 log2 normalized intensity
46 | GGGTGGTGGTTACCGGCAGAGGCTGCAGAGGCCTAGGGAGATTAGAGTATCGGTCGA | 0.249 log2 normalized intensity
47 | TGGATGGGGGAGGGGACTTCGCTGGAGGTGGCCTAGGGAGATTAGAGTATCGGTCGA | -0.382 log2 normalized intensity
48 | GAAAATATTTCTCTGAACTTTGACCTATAGGCCTAGGGAGATTAGAGTATCGGTCGA | 8.62 log2 normalized intensity
49 | GACCTTTGCCCTCTGGCCCTTAAAGGCTTTGCCTAGGGAGATTAGAGTATCGGTCGA | 6.99 log2 normalized intensity
50 | ACCTTTGTCCTCATTGAGCCCTCCCCTTGTGCCTAGGGAGATTAGAGTATCGGTCGA | 4.33 log2 normalized intensity
51 | GCAGAGGCTGCAGAGGTTTCGCAAGGACGTGCCTAGGGAGATTAGAGTATCGGTCGA | -0.792 log2 normalized intensity
52 | GATTGACTCAGGCATTCTGACCTTTGTCTCGCCTAGGGAGATTAGAGTATCGGTCGA | 7.05 log2 normalized intensity
53 | AACACTATCTTCTTTCAGTGTTGACCTTTGGCCTAGGGAGATTAGAGTATCGGTCGA | 6.87 log2 normalized intensity
54 | GGTGAGTCTTTGCCCCTGGACTTTGAATTTGCCTAGGGAGATTAGAGTATCGGTCGA | 4.94 log2 normalized intensity

Reference: paper PMC10726135, “HNF4α isoforms regulate the circadian balance between carbohydrate and lipid metabolism in the liver”
